Screens (PubChem BioAssay)
This is one part of a sample in which hits are shown more often than they occur.
Dicer inh – blocks human Dicer maturation of pre-miR-21; z-score at 25 µM; Q9UPY3; hit rate 6% among 47,000; cat-ELCCA pre-miR-21 Dicer processing, chemiluminescence; stronger effect = higher value; AID 1347074; in the data active = z-score above about 3, passing the limit was not always enough;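 also: plate controls were vehicle for no effect and no enzyme for full effect; higher signal means more uncleaved substrate so more Dicer inhibition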
Starred values were filed as active, the others as inactive.

Results for CCCN1C(=O)C(O)(CC(=O)c2ccco2)c2ccccc21 (stereo not given) ?
Dicer inh: 0.02

Results for Cn1c(=O)c2c(-c3ccccc3)n(C(CO)(CO)CO)cc2n(C)c1=O ?
Dicer inh: 0.81

How did CCOc1ccccc1C(=O)NC(Nc1ncccn1)(C(F)(F)F)C(F)(F)F do in these assays?
Dicer inh: -1.03

What do the screens show for `O=C(Nc1ccccc1)c1cccc(C(=O)Nc2ccccc2)c1F`?
Dicer inh: -0.38

Results for O=c1c2ccccc2nnn1CSc1ncnc2sc3c(c12)CCCC3 ?
Dicer inh: -0.87

Results for O=C(O)CCCNc1nc(Cl)nc(N2CCCCC2)n1 ?
Dicer inh: 5.65*

How did O=C(CSc1nnnn1-c1ccccc1)Nc1ncc(Br)s1 do in these assays?
Dicer inh: -1.26

What do the screens show for `O=C(Nc1ccc(Cl)cc1)NN1CC(=O)N(c2ccccc2F)CC1=O`?
Dicer inh: 4.93*

What do the screens show for `CO/C(N)=N/C(=S)Nc1ccc(F)cc1F`?
Dicer inh: -0.72

What do the screens show for `CCCc1nnc(N2C(=O)c3oc4ccc(F)cc4c(=O)c3C2c2ccc(OCC)c(OC)c2)s1` (stereo not given)?
Dicer inh: 0.19

How did CC(C)(C)C(=O)c1cn(CC(=O)O)c2ccccc12 do in these assays?
Dicer inh: 0.33

Results for COc1ccc(C(=O)CC2(O)C(=O)N(CCc3ccccc3)c3ccc(Br)cc32)cc1 (stereo not given) ?
Dicer inh: -0.4

What do the screens show for `Cc1ccccc1CN1C(=O)C(O)(CC(=O)c2ccccn2)c2cc(Cl)ccc21` (stereo not given)?
Dicer inh: 1.81

What do the screens show for `N#C/C(=C1C=C/C(=N\O)C(Br)=C/1)c1ccccc1`?
Dicer inh: -0.66

How did CSc1ncc(S(=O)(=O)Cc2cccs2)c(N)n1 do in these assays?
Dicer inh: 0.02

What do the screens show for `FC(F)(F)c1c2c(nc3cc(C4CC4)nn13)-c1ccccc1CC2`?
Dicer inh: -0.88

What do the screens show for `CCN(CC)CCCC(C)Nc1nc(C)nc2ccccc12` (stereo not given)?
Dicer inh: 4.34*

What do the screens show for `CC(C)c1ccc(C2C(C(=O)c3cccs3)=C(O)C(=O)N2CCN2CCOCC2)cc1` (stereo not given)?
Dicer inh: -0.41

Results for NN/C(N)=N/C(N)=Nc1ccccc1F ?
Dicer inh: 2.03

Results for CC1(C)Cc2c(sc3ncn4nc(-c5cccs5)nc4c23)C(C)(C)N1 ?
Dicer inh: 2.3

Results for O=S(=O)(c1ccc2ccccc2c1)N1CC=C(c2ccccc2)CC1 ?
Dicer inh: -0.32

How did COC(=O)C1=C(C)NC2=C(C(=O)CC(c3ccc(Cl)cc3)C2)C1c1ccc(O)c(OC)c1 (stereo not given) do in these assays?
Dicer inh: 1.49

Results for O=C(O)CS(=O)(=O)/C=C/c1ccccc1 ?
Dicer inh: 18.6*

What do the screens show for `CN(C)CCCN1C(=O)C(O)=C(C(=O)c2cccs2)C1c1ccncc1` (stereo not given)?
Dicer inh: 1.23

Results for Cc1c(Cc2ccc(Cl)c(Cl)c2)c(=O)oc2cc(O)ccc12 ?
Dicer inh: 2.5

How did CS(=O)(=O)c1ccc(-c2nnn(CC(=O)O)n2)cc1 do in these assays?
Dicer inh: -0.14

What do the screens show for `O=S(=O)(c1ccccc1)n1nc(-c2ccccc2)nc1NCc1ccc(Cl)cc1`?
Dicer inh: -1.74

What do the screens show for `Cc1nnc(Nc2ccccc2Cl)[nH]c1=O`?
Dicer inh: -0.21

What do the screens show for `Cc1cc(=S)nc(-c2ccccn2)[nH]1`?
Dicer inh: 6.94*

How did CC1CCN(Cc2c(O)ccc3c2oc(=O)c2ccccc23)CC1 do in these assays?
Dicer inh: 3.46*

What do the screens show for `C=CCN1C(=O)C(O)(CC(=O)c2ccccc2)c2ccccc21` (stereo not given)?
Dicer inh: -0.1

How did Cc1ccc(CNCc2ccc3c(c2)OCO3)s1 do in these assays?
Dicer inh: -0.56

How did COC(=O)C(C)Oc1ccc2c(=O)c(Oc3ccccc3Cl)coc2c1 (stereo not given) do in these assays?
Dicer inh: -0.38

How did C=CCOc1ccc(C2c3c(oc4ccccc4c3=O)C(=O)N2c2ccc(C)cn2)cc1OCC (stereo not given) do in these assays?
Dicer inh: 2.29

How did CCOC(=O)c1c(C)noc1-c1ccco1 do in these assays?
Dicer inh: 7.69*

How did Clc1ccc(CN2CCN(Cc3ccco3)CC2)cc1 do in these assays?
Dicer inh: 0.11

How did C#CC(CC)(CC)NC(=O)C(CC)c1ccccc1 (stereo not given) do in these assays?
Dicer inh: 0.33

How did CC(C)(C)Nc1nc(C(=O)O)nc(N2CCOCC2)n1 do in these assays?
Dicer inh: 1.35

Results for CC(C)c1ccc(C(=O)CC2(O)C(=O)N(C)c3ccccc32)cc1 (stereo not given) ?
Dicer inh: 1.73

What do the screens show for `Cc1ccc(N2C(=O)c3oc4ccccc4c(=O)c3C2c2ccccc2)nc1` (stereo not given)?
Dicer inh: 0.17

What do the screens show for `Fc1cccc(Cl)c1CO/N=C/c1ccc(Cl)cc1Cl`?
Dicer inh: 1.6

Results for C=CCN1C(=O)C(O)(CC(=O)c2ccc3c(c2)OCO3)c2ccccc21 (stereo not given) ?
Dicer inh: 4.29*
